We go through 40 sequences from the supplement of paper PMC6555819.

The subject of this assay is VDR:RXRa (NR concentration 270 nM, RXRa partner concentration 90 nM). Put plainly: PBM binding z-score (relative to random genomic background probes); higher = stronger binding; sequences stand for … in GC…GCGATTGACAGCGTAGAATGAAGG
The protocol: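 Protein-binding microarray (Agilent 4x180K custom design, double-stranded 60-nt probes: 5' GC cap, 34-nt variable region, 24-nt constant primer region; full probe sequence given). Purified or IVT nuclear receptor:RXRα heterodimers (3:1 NR:RXRα, mostly 270:90 nM) or homodimers were incubated for 1 h in PBS with 2% milk and no ligand, then detected with Alexa488 antibodies. Fluorescence from o1-orientation probes (~5 replicates averaged) was converted to z-scores against 500 random hg19 background probes. Variable regions are seed direct-repeat (DR0–DR5) sites, all their single-nucleotide variants and half-site ablations.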
Take TCGAGTAAGTTACGGGGGCATTCAGGGATGAAGA: the PBM binding z-score was 3.01.
In turn, ATATGTAGGTTAGGGTCGTTCAGAAAGTAGGGAA displayed a PBM binding z-score of 2.57.
Consider TAGCCTAAGTCATGGGCCAGTATACCACGCGAAC, for which the PBM binding z-score was -0.25.
CGTCAACGTTCAACTAAGGTAACGTAAAGCACGC gave a PBM binding z-score of 0.25.
The sequence TCGGGTAGGTTACGGGGGCATTCAGGGATGAAGA had a PBM binding z-score of 4.77.
On to ACTTACGGGTCAAGGAGGTTATAGCACGCGTATA, for which the PBM binding z-score turned out to be 6.7.
Next, CGAACTAGGTCACCGGGACAGTGAAGAGGTTGGA: 2.52; CGAACTAGGTCACTAGGACAGTGAAGAGGTTGGA: 1.18; AGTCAAAGTTCAGTAGGTAACGTAAGATTCAGCT: 2.4.
In turn, CCGAGTAGGTTACGAGGGGGAATTCAGTGCGAAT yielded a PBM binding z-score of 1.7.
As to ATCGAAAGGTGGACGAGGTGAGTATACACCGTTT, the PBM binding z-score came to 0.85.
Consider TCGAGTGGGTTACGGGGGCATTCAGGGATGAAGA, for which the PBM binding z-score came to 4.27.
TCTAGTTGGTCAAAGGTCTCACACTCGAAATGCG: the PBM binding z-score worked out at 1.42.
TCGAGCAGGTTACGGGGGCATTCAGGGATGAAGA yielded a PBM binding z-score of 3.86.
Next, CGAACTAGGTCACCAAGACAGTGAAGAGGTTGGA: 1.49; ATATGTAGGTTAGGGTCTTTCAGAAAGTAGGGAA: 0.666.
For the sequence CCGAGTAGGTTACGAGGGGGCATTCAGTGCGAAT, the PBM binding z-score was 5.35.
TCGAGTAGGTTACGGGGGCATGCAGGGATGAAGA gave a PBM binding z-score of 3.43.
With AATACAGGGTCACTTGGCCAGAGTAGGTACGAAT the figure was 4.36.
In the case of CCGAGTAGGTTACAAGGGGGCATTCAGTGCGAAT, the PBM binding z-score was 5.11.
Take GATACAGGGGCAAGGCCAGAGTACGCGTATTGAT: the PBM binding z-score came to 0.153.
Consider ATATGTAGGTTAGGGTGATTCAGAAAGTAGGGAA, for which the PBM binding z-score was 1.09.
CAAACTAGGTCACAGAGGTCAAACTCCGTGCGTA: the PBM binding z-score came out at 8.03.
For CGAACTAGCTCACCAGGACAGTGAAGAGGTTGGA, the PBM binding z-score is -0.616.
For CCTAGCAGGCCACGGTCACTCAAGCATTTCGCTT, the PBM binding z-score was -0.261.
With TAGCCTAGGTCATTCAGGGGCCAGAATAGAAAGC the figure was 3.17; with CCCACTGGGCCATTCAGAGGTCATTGATCATATG, 4.02.
The sequence CAAACTAGGTCAAGAGGTCAAAGGCCGCTTCCCG registered a PBM binding z-score of 5.83.
TCGAGTAGGTTACGGGGGCGTTCAGGGATGAAGA displayed a PBM binding z-score of 3.7.
Next, TCGAGTAGGTTACGGGGGCATTTAGGGATGAAGA: 3.96; CGAACTAGGTCAAAGGACAGTTAAAGGCGACGTA: 1.52.
As to CTATGTAGGTTAAGCGGGTCATTCAGTTTGAAAG, the PBM binding z-score worked out at 5.74.
In the case of TCTTGTAGATCAAAGCTTAAGAAAGCCGAAGCCT, the PBM binding z-score was -0.115.
The sequence CCTACTGGGCCAACAAGGTCATTGATGCCGATAA returned a PBM binding z-score of 5.56.
CCGACTGGGGCAAAGGTTACCACACTCAGTACGA yielded a PBM binding z-score of 1.81.
With AGTCAAAGTTCTTCTAGGTAACGTAAGATATGCT, the PBM binding z-score stood at 0.489.
Turning to CGAACTAGGTCAAAGGAGAGTGAAAGGCGACGTA, the PBM binding z-score is 0.961.
CGTCGAAGGTCAATGCTAGGTCAGTGAAAGCATT: the PBM binding z-score came to 4.47.
With AGAATGAGGTTATACGTAGGTCAGGGAAGAAAGT the figure was 3.34; with CAAACTAGGTCAAAGGACAGTGAAAGGCGACGTA, 1.53.
